Experimental data published in PubChem BioAssay AID939 (National Center for Advancing Translational Sciences (NCATS), 2007).
Inconclusive results are not listed. Unmarked numbers belong to inactive results. The source made the active and inactive calls. Calls follow the shape of the dose curve; as a rule, active = well fitted activation curve with a large enough effect in the main read-out, with a control signal flat; inconclusive = small, poorly fitted or top-dose-only effect, or effect the other way, or a change in a side signal; inactive = no such curve, though single readings can be large or run the other way.

The compounds below were run against Thyrotropin receptor (Homo sapiens) (UniProt P16473) (assay: Confirmation Concentration-Response Assay for Agonists of the Thyroid Stimulating Hormone Receptor). Settings: HEK293 TSHR-CNG cells, membrane potential dye, cAMP; series mostly up to 25.6 µM; activation: at the top concentration.
Excerpt: NIH Chemical Genomics Center [NCGC] NIH Molecular Libraries Screening Centers Network [MLSCN] MLSCN Grant: 1 X01 MH080680-01 PI Name: Dr. Marvin Gershengorn, NIH NCGC Assay Overview: Thyroid Stimulating Hormone Receptor TSH is an alpha/beta heterodimeric glycoprotein hormone secreted from the anterior pituitary gland which belongs to the glycoprotein hormone family. The actions of TSH are mediated by a seven-transmembrane receptor, which upon TSH binding couples preferentially to the G-alpha (s) protein (Gs), resulting in activation of adenylate cyclase and increase in cyclic adenosine 3', 5' monophosphate (cAMP). The TSH receptor (THSR) is mainly expressed in thyroid follicular cells and regulates their growth and function. Recombinant TSH is used to activate TSHR in patients with thyroid cancer receiving thyroid hormone suppression therapy and to screen for residual tumor after surgery, but it is expensive and must be administered intramuscularly. An orally active small molecule TSHR agonist would serve as an invaluable research tool for studying TSHR pharmacology and physiology, and would have multiple advantages in therapeutic settings. However, no selective small molecule agonist of the TSH receptor exists, and no small molecule screen for TSHR agonists has ever been reported. This cell based assay utilized a cyclic nucleotide gated ion channel (CNG) as a biosensor for cAMP induction by potential TSHR agonists. TSHR cell line HEK 293 cells stably expressing the TSHR as well as a modified CNG were purchased from BD biosciences. Stimulation of cAMP production causes the CNG to open and subsequent membrane depolarization to occur. A fluorescent membrane potential dye (BD biosciences) was utilized to detect cAMP stimulation in TSHR cells. The cells were maintained in DMEM medium (Invitrogen) containing 10 % FBS (Hyclone), 100 units/ml Penicillin, 100 ug/ml Streptomycin (Invitrogen), and 250 ug/ml Geneticin (Invitrogen) and 1 ug/ml Puromycin (Invitrogen) at 37C in 5% CO2. HEK 293 cells expressing CNG but without TSHR (parental cells) were used in concert to control for compounds signaling through endogenous receptors and targets of HEK 293 cells.
NCGC Assay Protocol Summary: High Throughput Screening. Freshly passaged cells (TSHR or parental) were dispensed into 1536-well assay plates at 4 ul/well in DMEM containing phenol red (Invitrogen), 10% FCS (Hyclone), and 100 units/ml Penicillin, 100 ug/ml Streptomycin (Invitrogen) and incubated at 37 C with 5% CO2 for 20 to 36 hrs before the robotic screening. The screen was initiated by addition of 4 ul/well membrane potential dye containing 100 uM RO 20-1724 (Sigma Aldrich), followed by 60 min incubation at room temperature to allow for dye equilibration across the cell membrane. 23 nl/well compound or control was then added to the assay plates, which were incubated for additional 30 min before reading a Envision fluorescence plate reader (Perkin Elmer) in bottom-read mode for fluorescence intensity (emission at 590 nm). Keywords: Thyroid-stimulating hormone TSH, TSHR, TSHR agonist, quantitative high throughput screening, qHTS, HTS, probe identification, CNG, cAMP, cyclic nucleotide gated ion channel PubChem
For activation in this document: % of control where 0% means no effect.
Potency is read from the fitted curve at half-maximal effect.

Chain of Thyrotropin receptor (Homo sapiens) (P16473 whole entry, looked up): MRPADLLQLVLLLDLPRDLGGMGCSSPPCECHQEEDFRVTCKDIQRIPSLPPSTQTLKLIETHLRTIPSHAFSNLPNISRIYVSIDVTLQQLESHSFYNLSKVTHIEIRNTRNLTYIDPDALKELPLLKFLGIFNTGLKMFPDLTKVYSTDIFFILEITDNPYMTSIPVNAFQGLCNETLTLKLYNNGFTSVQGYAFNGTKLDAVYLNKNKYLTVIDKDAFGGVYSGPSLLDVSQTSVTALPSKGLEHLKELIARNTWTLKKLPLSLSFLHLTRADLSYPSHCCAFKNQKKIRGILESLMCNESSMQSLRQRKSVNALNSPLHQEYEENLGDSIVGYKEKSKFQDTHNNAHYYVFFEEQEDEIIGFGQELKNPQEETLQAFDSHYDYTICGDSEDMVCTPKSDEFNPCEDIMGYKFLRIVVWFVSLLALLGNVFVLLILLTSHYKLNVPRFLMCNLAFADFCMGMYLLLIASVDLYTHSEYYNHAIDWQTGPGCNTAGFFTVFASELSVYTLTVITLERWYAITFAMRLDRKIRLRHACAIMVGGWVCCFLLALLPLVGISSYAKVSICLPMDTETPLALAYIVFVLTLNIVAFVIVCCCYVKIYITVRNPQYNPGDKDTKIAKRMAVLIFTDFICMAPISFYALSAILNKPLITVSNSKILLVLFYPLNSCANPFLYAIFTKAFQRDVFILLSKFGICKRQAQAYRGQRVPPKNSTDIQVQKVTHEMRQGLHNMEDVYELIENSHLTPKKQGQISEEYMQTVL

Compound	activation	Potency
Cc1cc(Cl)c(S(=O)(=O)Nc2ccc3c(c2)OCO3)cc1OCC(N)=O	-7.58% [at 32.9 µM]	–
COc1ccc(CNc2nc(SC)n[nH]2)cc1OC	13.1%	–
CCOc1ccc(N(C(C)C(=O)Nc2ccc(OC)cc2)S(C)(=O)=O)cc1 (stereo not given)	15.6%	–
C=CCn1c(NCc2ccc3c(c2)OCO3)nc2ccccc21	-24.4%	–
O=c1c2ccccc2ncn1-c1ccc2c(c1)OCCO2	13.2%	–
CN1C(=O)C2C=CC1C1C(=O)N(c3ccccc3)C(=O)C21 (stereo not given)	7.27%	–
CCOC(=O)c1ccc(NC(=O)c2ccc(CN3CCOCC3)cc2)cc1	-4.24% [at 32.9 µM]	–
Oc1ccccc1-c1cc(C(F)(F)C(F)F)nc(-c2ccccc2)n1	–	7.94 µM (active)
O=C1C2C3CCCC3=C3CCCC3C2C(=O)N1c1ccc(Cl)cc1 (stereo not given)	–	1.58 µM (active)
Cn1c(=O)[nH]c(=O)c2c1nc(N1CCCCCC1)n2CCCSc1nc2ccccc2o1	-24.4%	–
O=C(CN(Cc1ccc(F)cc1)S(=O)(=O)c1ccccc1)N1CCCCC1	–	10 µM (active)
Cc1cc(-n2c(C)cc(C(=O)CSc3nnnn3-c3ccc(Cl)cc3)c2C)no1	–	3.98 µM (active)
CCCC(=O)C1=C(SCC)CC(C)(C)C(C(=O)OC)C1=O (stereo not given)	17.8% [at 32.9 µM]	–
CCOC(=O)C1C(=O)Nc2nc(C)nn2C1c1ccccc1 (stereo not given)	10.8% [at 32.9 µM]	–
O=C(COC(=O)C1c2ccccc2Oc2ccccc21)Nc1ccc2c(c1)OCO2	–	12.6 µM (active)
COc1ccc(-c2cc(C(F)(F)F)nc(SCCC(=O)N3CCOCC3)n2)cc1	–	15.8 µM (active)
O=C(COC(=O)C12CC3CC(CC(C3)C1)C2)NCc1ccco1	–	2 µM (active)
Cc1occc1-c1nnc(SCC(=O)NCc2ccc3c(c2)OCO3)n1CC(C)C	–	12.6 µM (active)
CCN(c1ccccc1)S(=O)(=O)c1ccc(Oc2ccc(-n3ccnc3)cc2)nc1	-5.42% [at 32.9 µM]	–
CCOc1ccc(N(CC(=O)NC(C)(C)C)S(=O)(=O)c2c(C)noc2C)cc1	16.8%	–

Compound	activation	Potency
CCc1ccc(-c2nc(CN3CCC(C(=O)N4CCN(c5ccccc5)CC4)CC3)c(C)o2)cc1	-56.9%	–
CC(C)CC(=O)Nc1cccc(-c2cn3ccsc3n2)c1	-14.2% [at 32.9 µM]	–
CC1(C)c2ccccc2N2CC(=O)NC21/C=C/c1ccco1 (stereo not given)	–	12.6 µM (active)
CN(Cc1ccco1)C(=O)Cn1c(=O)oc2cc(S(=O)(=O)NCc3ccccc3)ccc21	–	12.6 µM (active)
CC(=O)Nc1ccc(S(=O)(=O)N(C)c2ccccc2)cc1	21% [at 32.9 µM]	–
CC1(C)c2ccccc2N2CCC(=O)NC21/C=C/c1ccco1 (stereo not given)	–	6.31 µM (active)
Cc1ccc(-n2nc(-c3ccc(N)cc3)cc2N)cc1	-50.8%	–
Cc1ccccc1NC(=O)CSc1nnc(-c2ccoc2C)n1CCc1ccccc1	–	6.31 µM (active)
Cc1cc(C)nc(N(C#N)CC(=O)N2CCC(C(N)=O)CC2)n1	8.57% [at 32.9 µM]	–
Cc1ccccc1-n1nc(C)c2cc(C(=O)N3CCN(S(=O)(=O)c4ccc(F)cc4)CC3)sc21	-1.75% [at 32.9 µM]	–
COc1ccc(S(=O)(=O)NCCC(=O)NCc2ccc(F)cc2)cc1	1.97% [at 32.9 µM]	–
CCSCCOC(=O)C1=C(C)N(C)C(=O)NC1c1cc(OC)ccc1OC (stereo not given)	24.2% [at 32.9 µM]	–
O=C(C1COc2ccccc2O1)N1CCCC1 (stereo not given)	-9.39%	–
Cc1ccccc1-c1nc(CN2CCC(C(=O)N3CCN(c4ccccn4)CC3)CC2)c(C)o1	3.04%	–
O=C(CN(Cc1ccccc1Cl)C(=O)Cn1nnc(-c2cccs2)n1)NCC1CCCO1 (stereo not given)	11.5% [at 32.9 µM]	–
CN1C(=O)N(C)C2(c3ccccc3)Nn3c(s/c(=C/c4ccco4)c3=O)=NC12c1ccccc1 (stereo not given)	11.9% [at 32.9 µM]	–
CCOC(=O)N1CCC(NC(=O)c2ccc(CNS(=O)(=O)c3ccc(F)cc3)cc2)CC1	18% [at 32.9 µM]	–
COc1ccc(C2Nc3ccccc3C(=O)N2Cc2ccco2)cc1COc1ccc(NC(C)=O)cc1 (stereo not given)	–	0.631 µM (active)
Cc1ccc(N(CC(=O)NCc2ccco2)S(=O)(=O)c2ccccc2)cc1	–	12.6 µM (active)
Cc1ccc2nc(SCC(=O)O)nc(C)c2c1	-143%	–
